# Measured values taken from PubChem BioAssay (NCATS).
# Results filed as inconclusive are left out. A number with no mark means an inactive call. The source made the active and inactive calls. The call rests on the fitted dose curve; in most records, active means well fitted cell-killing curve with a large enough effect; inconclusive means small, poorly fitted or top-dose-only effect, or effect the other way; inactive means no such curve, though single readings can be large or run the other way.
# Assays:
# [1] = Quantitative High-Throughput drug screen in 47 multiple myeloma cell lines against the NCATS MIPE library collection: LP1_DSMZ cell viability assay (AID 1918982); further: nearly all actives have a fitted effect of over 35% in size
# In short: (§1)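 500 cells/well per myeloma line exposed to pinned MIPE 4.0 compounds for 48 h at 37 °C, 5% CO2. Viability read as ATP by CellTiter-Glo luminescence, normalised to DMSO-only (100%) and media-only (0%) wells.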
# [2] = Quantitative High-Throughput drug screen in 47 multiple myeloma cell lines against the NCATS MIPE library collection: KMS28PE_JCRB cell viability assay (AID 1918983); further: nearly all actives have a fitted effect of over 35% in size
# In short: as §1
# [3] = Quantitative High-Throughput drug screen in 47 multiple myeloma cell lines against the NCATS MIPE library collection: KMS34_JCRB cell viability assay (AID 1918985); further: nearly all actives have a fitted effect of over 40% in size
# In short: as §1
# [4] = Quantitative High-Throughput drug screen in 47 multiple myeloma cell lines against the NCATS MIPE library collection: OCIMY7_PLB cell viability assay (AID 1918987); further: nearly all actives have a fitted effect of over 65% in size
# In short: as §1
# [5] = Quantitative High-Throughput drug screen in 47 multiple myeloma cell lines against the NCATS MIPE library collection: OPM1_PLB cell viability assay (AID 1918989); further: nearly all actives have a fitted effect of over 40% in size
# In short: as §1
# [6] = Quantitative High-Throughput drug screen in 47 multiple myeloma cell lines against the NCATS MIPE library collection: U266_ATCC cell viability assay (AID 1919864); further: nearly all actives have a fitted effect of over 35% in size
# In short: as §1
# [7] = Quantitative High-Throughput drug screen in 47 multiple myeloma cell lines against the NCATS MIPE library collection: XG6_PLB cell viability assay (AID 1919865); further: nearly all actives have a fitted effect of over 40% in size
# In short: as §1
# [8] = Quantitative High-Throughput drug screen in 47 multiple myeloma cell lines against the NCATS MIPE library collection: XG1_PLB cell viability assay (AID 1919866); further: nearly all actives have a fitted effect of over 35% in size
# In short: as §1
# [9] = Quantitative High-Throughput drug screen in 47 multiple myeloma cell lines against the NCATS MIPE library collection: PE2_PLB cell viability assay (AID 1919869); further: nearly all actives have a fitted effect of over 35% in size
# In short: as §1
# [10] = Quantitative High-Throughput drug screen in 47 multiple myeloma cell lines against the NCATS MIPE library collection: PCM6_Riken cell viability assay (AID 1919870); further: nearly all actives have a fitted effect of over 30% in size
# In short: as §1
# [11] = Quantitative High-Throughput drug screen in 47 multiple myeloma cell lines against the NCATS MIPE library collection: RPMI8226_ATCC cell viability assay (AID 1919871); further: nearly all actives have a fitted effect of over 30% in size
# In short: as §1
# [12] = Quantitative High-Throughput drug screen in 47 multiple myeloma cell lines against the NCATS MIPE library collection: OPM2_DSMZ cell viability assay (AID 1919872); further: nearly all actives have a fitted effect of over 30% in size
# In short: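 Approved and investigational drugs from MIPE 4.0 were added by pin tool to 500 cells per well. After 48 hours at 37C, ATP-based CellTiter-Glo luminescence indicated remaining viability.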
# [13] = Quantitative High-Throughput drug screen in 47 multiple myeloma cell lines against the NCATS MIPE library collection: KMS11_JCRBsus cell viability assay (AID 1919873); further: nearly all actives have a fitted effect of over 50% in size
# In short: as §1
# [14] = Quantitative High-Throughput drug screen in 47 multiple myeloma cell lines against the NCATS MIPE library collection: KMS28BM_JCRB cell viability assay (AID 1919874); further: nearly all actives have a fitted effect of over 35% in size
# In short: as §1
# [15] = Quantitative High-Throughput drug screen in 47 multiple myeloma cell lines against the NCATS MIPE library collection: L363_DSMZ cell viability assay (AID 1918984); further: nearly all actives have a fitted effect of over 40% in size
# In short: as §1
# [16] = Quantitative High-Throughput drug screen in 47 multiple myeloma cell lines against the NCATS MIPE library collection: OCIMY5_PLB cell viability assay (AID 1918988); further: nearly all actives have a fitted effect of over 65% in size
# In short: as §1
# [17] = Quantitative High-Throughput drug screen in 47 multiple myeloma cell lines against the NCATS MIPE library collection: VP6_DJ cell viability assay (AID 1919867); further: nearly all actives have a fitted effect of over 40% in size
# In short: as §1
# [18] = Quantitative High-Throughput drug screen in 47 multiple myeloma cell lines against the NCATS MIPE library collection: SKMM1_PLB cell viability assay (AID 1919863); conditions: SKMM1 myeloma viability, CellTiter-Glo ATP, 48 h; viability: hits give low values; further: nearly all actives have a fitted effect of over 35% in size
# In short: as §1
# Potency means the concentration at half of the fitted maximal effect.
SMILES,Potency [1],Potency [2],Potency [3],Potency [4],Potency [5],Potency [6],Potency [7],Potency [8],Potency [9],Potency [10],Potency [11],Potency [12],Potency [13],Potency [14],Potency [15],Potency [16],Potency [17],Potency [18]
CCc1c(C(=O)C(N)=O)c2c(OCC(=O)O)cccc2n1Cc1ccccc1,inactive,7.43 µM (active),inactive,inactive,inactive,inactive,inactive,inactive,inactive,inactive,inactive,inactive,inactive,inactive,–,–,–,–
CN1[C@H]2CC(O)C[C@H]1[C@H]1O[C@H]12 (stereo partly drawn),18.7 µM (active),20.9 µM (active),18.7 µM (active),3.32 µM (active),18.7 µM (active),23.5 µM (active),7.43 µM (active),9.35 µM (active),20.9 µM (active),11.8 µM (active),18.7 µM (active),23.5 µM (active),–,–,inactive,18.7 µM (active),9.35 µM (active),–
C[C@@H]1CC[C@H]2[C@@H](C)C(=O)O[C@@H]3O[C@@]4(C)CC[C@H]1[C@]32OO4,inactive,inactive,2.96 µM (active),1.87 µM (active),–,inactive,–,5.9 µM (active),0.743 µM (active),6.62 µM (active),–,0.264 µM (active),inactive,–,inactive,–,–,–
COc1ccc2c(c[n+](C)c3c4cc5c(cc4ccc23)OCO5)c1OC,14.8 µM (active),4.69 µM (active),4.18 µM (active),2.96 µM (active),9.35 µM (active),5.9 µM (active),5.26 µM (active),2.64 µM (active),7.43 µM (active),7.43 µM (active),8.33 µM (active),9.35 µM (active),3.32 µM (active),2.96 µM (active),4.18 µM (active),2.09 µM (active),2.96 µM (active),5.9 µM (active)
CC(C)N(CCNC(=O)CN1CCCC1=O)C(C)C,inactive,inactive,inactive,–,inactive,inactive,inactive,–,inactive,–,–,inactive,inactive,inactive,inactive,–,–,–
CC[C@@H]1[C@@H](C)O[C@@](O)([C@@H](C)[C@H](O)[C@H](C)[C@H]2OC(=O)C=CC=C[C@@H](C)[C@@H]([C@@H](C)[C@@H](O)[C@H](C)[C@@]3(O)C[C@H](O[C@H]4C[C@H](O)[C@H](O)[C@H](C)O4)[C@H](CC)[C@@H](C)O3)OC(=O)C=CC=C[C@@H]2C)C[C@H]1O[C@H]1C[C@H](O)[C@H](O)[C@H](C)O1,0.59 µM (active),0.372 µM (active),0.935 µM (active),0.662 µM (active),1.05 µM (active),–,0.469 µM (active),0.469 µM (active),0.833 µM (active),0.743 µM (active),0.372 µM (active),0.372 µM (active),0.418 µM (active),0.372 µM (active),0.372 µM (active),–,0.469 µM (active),0.662 µM (active)
CCCC[N+]1(C)[C@H]2CC(OC(=O)[C@H](CO)c3ccccc3)C[C@H]1[C@H]1O[C@H]12 (stereo partly drawn),inactive,inactive,inactive,–,inactive,inactive,inactive,–,inactive,inactive,inactive,inactive,–,inactive,inactive,inactive,–,–
C[C@@]12OC(=O)[C@]1([C@@H](O)[C@@H]1C=CCCC1)NC(=O)[C@H]2CCCl,0.0166 µM (active),0.0083 µM (active),0.0105 µM (active),0.001 µM (active),0.001 µM (active),0.0132 µM (active),–,–,0.0083 µM (active),0.0105 µM (active),0.0296 µM (active),0.0372 µM (active),0.0066 µM (active),0.0093 µM (active),–,–,0.001 µM (active),0.105 µM (active)
N=c1c2c(-c3ccccc3)c(-c3ccccc3)n(Cc3ccccc3)c2ncn1C1CCC(O)CC1 (stereo not drawn),23.5 µM (active),11.8 µM (active),13.2 µM (active),0.132 µM (active),3.32 µM (active),4.69 µM (active),6.62 µM (active),–,4.69 µM (active),–,14.8 µM (active),5.9 µM (active),2.09 µM (active),3.32 µM (active),5.26 µM (active),11.8 µM (active),0.0935 µM (active),16.6 µM (active)
CC(=O)N(C)c1cccc(-c2ccnc3c(C(=O)c4cccs4)cnn23)c1,inactive,inactive,–,–,–,–,inactive,inactive,inactive,inactive,–,inactive,18.7 µM (active),inactive,inactive,–,–,–
CN1CCN(c2ccc([N+](=O)[O-])c3no[n+]([O-])c23)CC1,18.7 µM (active),18.7 µM (active),14.8 µM (active),4.18 µM (active),18.7 µM (active),18.7 µM (active),20.9 µM (active),20.9 µM (active),23.5 µM (active),5.9 µM (active),–,–,23.5 µM (active),18.7 µM (active),8.33 µM (active),–,14.8 µM (active),18.7 µM (active)
